According to the supplement of paper PMC13380429:

System: Vero E6 infected with SARS-CoV-2
Test: inhibition of SARS-CoV-2 cytopathic effect; higher = more antiviral protection, active = above 15
Settings: 48 h

Measured: inhibition of SARS-CoV-2 cytopathic effect

Fc1ccc(C(c2ccccc2)(c2ccccc2F)n2ccnc2)cc1 (stereo not given) [flutrimazole]
inactive: 1 nM -1.84% | 8.33 nM -3.27% | 100 nM -4.23% | 833.33 nM -1.83% | 10000 nM -1.07%

CC(=O)[C@@]12O[C@](C)(c3ccccc3)O[C@@H]1C[C@H]1[C@@H]3CCC4=CC(=O)CC[C@]4(C)[C@H]3CC[C@@]12C [algestone-acetophenide]
inactive: 1 nM 0.43% | 8.33 nM 0.88% | 100 nM 1.95% | 833.33 nM 2.43% | 10000 nM 2.91%

Cc1[nH]c(=O)c(C#N)cc1-c1ccncc1 [milrinone]
inactive: 1 nM 1.1% | 8.33 nM -2.54% | 100 nM -1.13% | 833.33 nM -1.41% | 10000 nM 0.27%

CCn1nc(C)c2c1C(c1ccccc1)=NCC(=O)N2 [ripazepam]
inactive: 1 nM -1.39% | 8.33 nM 0.91% | 100 nM 0.56% | 833.33 nM -0.98% | 10000 nM -3.15%

COc1ccc2[nH]cc(C3=CCNCC3)c2c1
inactive: 1 nM 1.62% | 8.33 nM -0.77% | 100 nM 0.86% | 833.33 nM -2.22% | 10000 nM -3.05%

CCC1(c2ccc(N)cc2)CCC(=O)NC1=O (stereo not given) [aminoglutethimide]
inactive: 1 nM -0.9% | 8.33 nM 2.8% | 100 nM 3.28% | 833.33 nM 2.95% | 10000 nM 2.93%

N#Cc1ccc(N2CCN(C(=O)COc3ccc4[nH]cc(CCN)c4c3)CC2)cc1 [donitriptan]
inactive: 1 nM -0.48% | 8.33 nM -0.51% | 100 nM 0.51% | 833.33 nM -0.87% | 10000 nM 1.77%
